Hit rate of the full screen: of about 190,000 compounds, fewer than 10 were called active. Not all results are given here. Potency and affinity values are given separately. A number with no mark means an inactive call.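 The calls were made as follows: active = EC50 below 50 µM in the dose-response confirmation; inactive = the rest.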

The nature of the test: rescue of cells from ER stress-induced death, primary screen, 384-well, CSM14.1, thapsigargin, ATP luminescence (AID 1222).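 Also: death triggered by thapsigargin at about 15 µM added after 2 h compound pretreatment; cell ATP read after overnight thapsigargin exposure of roughly 18 to 22 hours; reference of the scale not given here.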 Particulars: CSM14.1 thapsigargin-induced death rescue, at 20 µM, hits give high values.
For `O=C(NCC1CC1)[C@@H]1C[C@H]1[C@@H](NP(=O)(c1ccccc1)c1ccccc1)c1ccccc1`, the cellular ATP content (survival) is -1.2%.
For `CC(=O)c1ccc(OCCCN2CCCCC2)cc1`, the cellular ATP content (survival) is -1.3%.
The same measure for `O=C(COC(=O)c1cc(Br)ccc1O)Nc1cc(S(=O)(=O)N2CCCC2)ccc1Cl`: -0.8%; for `O=C(NCCCN1CCCC1)c1cc2c(Cl)nc3ccccc3c2s1`: -12%; for `CC(=O)Cn1c(N2CCC(Cc3ccccc3)CC2)nc2c1c(=O)[nH]c(=O)n2C`: -1.8%.
`CCn1c(SCc2ccccc2Cl)nc2nc3c(cc2c1=O)CCCC3`: the cellular ATP content (survival) was -4.7%.
As to `CC(=O)Nc1ccc(OCc2cccc([N+](=O)[O-])c2)cc1`, the cellular ATP content (survival) was 1.1%.
Turning to `O=C(CSc1nc2ccccc2[nH]1)Nc1nc(-c2cccc(Br)c2)cs1`, the cellular ATP content (survival) is -3.8%.
The same measure for `CCOC(=O)C1CCN(C(=O)CCS(=O)(=O)c2ccc3c(c2)CC(C)N3C(=O)CC)CC1` (centres undefined): 0.4%; for `Cc1ccc(C)c(N2CCN(C(=O)CN(C)S(=O)(=O)c3cnc[nH]3)CC2)c1`: -1.7%.
Under `O=C(NCCO)c1cccc2c1C(=O)c1ccccc1-2` stands -1.3%; under `Cc1[nH]c2ccccc2c1C(=O)COC(=O)Cn1c(C(F)(F)F)nc2ccccc21`, 0.2%.
Under `Cc1ccc(CNS(=O)(=O)/C=C/c2ccc3c(c2)OCO3)cc1` stands -2.2%.
With `CC(=O)Nc1ccccc1C(=O)N1CCN(c2cccc(C)c2C)CC1`, the cellular ATP content (survival) was -1.4%.
Under `O=C(NCc1ccccn1)C1CC(c2ccc(F)cc2)=NO1` (centres undefined) stands -1%.
As for `CSc1nccc(N2CCN(c3ccc(F)cc3)CC2)n1`, the cellular ATP content (survival) is 5.7%.
With `Cc1ccc(NC(=O)c2ccc(OC(=S)N3CCOCC3)cc2)cc1`, the cellular ATP content (survival) was -1.3%.
The same measure for `Cc1cc(C)n(C(=O)COc2c(C)cccc2C)n1`: -2.8%; for `CCc1ccc(-c2nc(CCl)cs2)cc1`: -1.7%; for `C=CCNCCCCOc1ccc(C)cc1[N+](=O)[O-]`: -1.5%.
Consider `CN(C)S(=O)(=O)c1ccc(C(=O)OCc2ccc(C#N)cc2)cc1`, for which the cellular ATP content (survival) is -0.2%.
Under `C(=N\Nc1nc(N2CCOCC2)nc(N2CCOCC2)n1)/c1cccnc1` stands 1.2%.
Under `CCOC(=O)c1cc2cc([N+](=O)[O-])cc(OC)c2oc1=O` stands 0%; under `CC(=O)c1c(C)[nH]c(C(=O)COC(=O)CCSc2ccccc2)c1C`, 0.3%; under `COc1ccc(-c2csc(Nc3ccccc3)n2)cc1`, -1.2%.
Under `C=CC[C@@H]1Cc2c(Br)ccc(Br)c2[C@@H](CC=C)N1` stands -0.9%; under `Cc1ccccc1OCc1nnc(SCC(=O)Nc2ccc3nc(SCC(=O)Nc4ccccc4)sc3c2)n1C`, -0.5%; under `COc1cc(NC(=O)CN2c3cccc4cccc(c34)S2(=O)=O)cc(OC)c1OC`, -1%.
On to `C=CCn1c(=O)c(C(=O)OCC)c(O)c2ccccc21`, for which the cellular ATP content (survival) is -1.4%.
The same measure for `CC(C)c1ccc(N2C(=O)CSC23C(=O)N2CCCc4cccc3c42)cc1` (centres undefined): -0.3%; for `O=C1CCc2cc(S(=O)(=O)NC(Cc3ccccc3)C(=O)NC3CCCCC3)ccc2N1` (centres undefined): 0%; for `Cc1ccc(CCNC(=O)C2CCN(C(=O)N(C)C)CC2)cc1`: -1.1%.
As for `CCOC(=O)CC1ON(C)C(=O)N1c1ccc(Cl)cc1Cl` (centres undefined), the cellular ATP content (survival) is 0.4%.
As for `COc1cc(/C=N/Nc2nc(Nc3ccccc3)nc(N3CCCCC3)n2)ccc1OCC(=O)O`, the cellular ATP content (survival) is -1.5%.
Under `COCCN(C(=O)Cc1cccs1)C(C(=O)NC1CCCC1)c1ccc(OC)c(OC)c1` (centres undefined) stands -1%; under `Cc1ccc(-c2nnc(CSc3nnc(COc4cccc5ccccc45)n3-c3ccccc3)o2)cc1`, 0.6%; under `CC(C)=CCN1CCN(Cc2ccc(C)s2)CC1CCO` (centres undefined), 0.8%.
Under `c1cnc2c(SCc3ccc(-c4nnco4)cc3)cccc2c1` stands -0.4%; under `CC(=O)Nc1nc2ccc(NC(=O)c3ccco3)cc2s1`, -5.6%; under `O=C1OC(Cc2ccccn2)C(=O)C1=C1SCCS1` (centres undefined), -2.9%.
For `O=C(c1ccc(Cl)c(S(=O)(=O)N2CCCCCC2)c1)N1CCN(c2ccccc2O)CC1`, the cellular ATP content (survival) was 0.3%.
Under `NS(=O)(=O)c1ccc(CCNC(=O)CN2CCN(c3cccc(Cl)c3)CC2)cc1` stands -2.9%.
Turning to `Cn1c(N)c(C(=O)COC(=O)c2ccnc3ccccc23)c(=O)n(C)c1=O`, the cellular ATP content (survival) is -2.1%.
As for `O=C1CCCN1CCCN1C(=O)N[C@@H](Cc2ccccc2)C1=O`, the cellular ATP content (survival) is 2%.
`Cc1cc(C)cc(OCC(=O)NNC(=O)C2CCCO2)c1` (centres undefined): the cellular ATP content (survival) was -0.3%.
The same measure for `CC1CCCC(NC(=O)COC(=O)Cc2ccsc2)C1C` (centres undefined): -1.7%; for `Cc1ccc(CSCc2nnc(SCC(=O)N3CCN(c4ccccc4)CC3)n2C)cc1`: 2%; for `N#Cc1ccccc1Cn1cc(/C=C/[N+](=O)[O-])c2ccccc21`: 4%.
For the compound `O=C(CCn1nnc2ccccc21)Nc1nnc(-c2ccccc2F)s1`, the cellular ATP content (survival) is 0.6%.
Turning to `Cc1ccc(C)c(N2CCN(C(=O)COc3cc(=O)n(C)c4ccccc34)CC2)c1`, the cellular ATP content (survival) was -0.1%.
Turning to `Cc1ccc(CNC(=O)C(=O)NCC2OCCN2C(=O)c2cccs2)cc1` (centres undefined), the cellular ATP content (survival) is -0.2%.
Under `CCN1C=C(Cc2ccc(OC)cc2)C2=C(C1)C(c1ccc(OC)cc1)C(C#N)=C(N)O2` (centres undefined) stands -1.8%; under `O=C(N/N=C/c1ccc(OCC(=O)N2CCCCC2)cc1)c1ccccc1O`, 2.1%.
As for `CCC1Sc2ccccc2N(CC(=O)NC2CCCC2)C1=O` (centres undefined), the cellular ATP content (survival) was -1.6%.
Under `Cc1ccc(C(=O)N/C(=C\c2ccc(Br)cc2)c2nc(=S)[nH][nH]2)cc1` stands -11.2%; under `COc1ccc(OC)c(NC(=O)C2CCC(CNc3c(N4CCC(C)CC4)c(=O)c3=O)CC2)c1` (centres undefined), 1.6%.
For `O=CN1CCN(C(=O)c2ccc([N+](=O)[O-])cc2)CC1`, the cellular ATP content (survival) is 1.3%.
Under `COc1cccc(C(=O)CSc2nnc(CNS(C)(=O)=O)n2-c2ccc(C)cc2)c1` stands 0.4%; under `COCc1ccc([C@@H]2C[C@H]3CN(Cc4ccccc4C)C(=O)[C@]34CCCN24)o1`, 6.6%.
For `CCCOC(=O)CN1C(=O)c2ccccc2C1=O`, the cellular ATP content (survival) is -2.4%.
As for `Cc1ccc(S(=O)(=O)N(CC(=O)N/N=C/c2cccc(Cl)c2)c2cccc3cccnc23)cc1`, the cellular ATP content (survival) is 4.7%.
The same measure for `CCC(Sc1nc(N)cc(=O)[nH]1)C(=O)Nc1cc(C)on1` (centres undefined): 1.6%.
The same measure for `COc1ccc(NC(=O)c2ccccc2NC(=O)CSc2ccc(C)cc2)cc1`: 4%; for `Cc1ccc(C(=O)NNC2CC(=O)N(c3ccc4c(c3)OCCO4)C2=O)cc1` (centres undefined): -0.8%.
As for `NC(N)=NC(N)=Nc1ccc(SC(F)(F)F)cc1`, the cellular ATP content (survival) was 0.3%.
Turning to `COc1ccccc1-c1noc(CCC(=O)Nc2cc(C(F)(F)F)ccc2Cl)n1`, the cellular ATP content (survival) is 1%.
The same measure for `O=C(Nc1cccc(-c2cn3cccnc3n2)c1)Nc1ccccc1F`: -0.8%; for `O=C(NNS(=O)(=O)c1ccccc1)c1ccc(S(=O)(=O)N2CCCCC2)cc1`: -2.8%.
With `CSc1ccc(C(C(C(=O)c2cccs2)N2CCOCC2)N2CCOCC2)cc1` (centres undefined), the cellular ATP content (survival) was -1.7%.
`CCCn1c(=O)c2ccccc2n2c(SCC(=O)NCc3cccs3)nnc12`: the cellular ATP content (survival) was 2.6%.
The same measure for `COC(=O)C1=C(N)Oc2cc(C)n(Cc3cccnc3)c(=O)c2C1c1cc(OC)ccc1OC` (centres undefined): -3.1%.
The same measure for `O=C(COc1ncnc2scc(-c3ccccc3)c12)NC1CCCc2ccccc21` (centres undefined): -2.4%.
With `O=c1ccccn1CCOc1ccccc1Cl`, the cellular ATP content (survival) was 0.2%.
Under `CCOC(=O)C1C(=O)C=C(c2ccc(Br)cc2)CC1c1ccco1` (centres undefined) stands 0.2%; under `C[C@@H]1NC(=O)c2cc([N+](=O)[O-])cc(I)c2NCCCC[C@@H](C(N)=O)NC(=O)[C@H](CCC(=O)O)NC1=O`, 6.5%; under `Cc1cc(C)n2nc(-c3ccsc3-n3c(C)ccc3C)cc2n1`, 6%.
On to `Cn1c(=NC(=O)C2CCN(S(=O)(=O)c3cccs3)CC2)sc2ccccc21`, for which the cellular ATP content (survival) was -0.7%.
Under `COC(=O)COc1ccc(S(=O)(=O)N2CCc3ccccc3C2)cc1C` stands -0.7%; under `Cc1ccc(C(=O)/C=C/c2ccc(F)cc2)o1`, -13.2%.
`O=C(O)CCCn1cc(NC(=O)c2cc(F)c(F)cc2Cl)cn1`: the cellular ATP content (survival) was -2.1%.
Under `COc1ccccc1CNC(=O)CCNC(=O)Cn1cnc2ccccc2c1=O` stands 0.7%.
Under `CC1(C)CC(=O)C2=C(C1)NC(=O)CC2c1cc2c(cc1Br)OCO2` (centres undefined) stands -0.1%; under `O=C(N/N=C/c1ccncc1)NC1CCCCC1`, -0.5%.
Under `COc1cc(C(=O)Nc2cccc(-c3cn4cccnc4n3)c2)cc(OC)c1OC` stands -2%; under `O=C1c2ccccc2C(=O)C1C1=Nc2ccccc2NC(c2ccccc2)C1` (centres undefined), 4.7%; under `Nc1ccc(Cc2nc3cc4ccccc4cc3[nH]2)cc1`, -1.5%.
As to `CCc1cccc(C)c1NC(=S)N(Cc1cccnc1)Cc1ccco1`, the cellular ATP content (survival) is -2.7%.
The same measure for `O=C(COc1ccc(Cl)cc1)N1CCN(C(=O)Cc2ccccc2)CC1`: 5.3%.
Consider `CCOC(=O)N1CCN(C(=O)c2cnn3ccccc23)CC1`, for which the cellular ATP content (survival) was 2.2%.
As to `O=C(N/N=C/c1cccc(Oc2ccccc2)c1)c1ccccc1Br`, the cellular ATP content (survival) is 0%.
Under `Cc1cccc(-n2cnc3cc(C(=O)N4CCc5ccccc54)ccc32)c1` stands -2.1%; under `Cc1[nH]nc(Nc2ccc(O)cc2)c1[N+](=O)[O-]`, -1.1%; under `O=C(/C=C/c1ccco1)OCn1nnc2ccccc2c1=O`, -0.7%.
With `Cc1cccc(-c2ncc(CN3CCN(CCC(C)C)C(CCO)C3)cn2)c1` (centres undefined), the cellular ATP content (survival) was 0.8%.

For the origin of these results see PubChem BioAssay AID1222 (Sanford-Burnham Center for Chemical Genomics, 2008).
